Source: PubChem BioAssay (NCATS)
The source made the active and inactive calls. No rule for the calls is given here.

conditions: Ebola virus entry assay, ratio channel

SMILES	AC50	outcome
O=C1NCCN1CCN1CCC(c2cn(-c3ccc(F)cc3)c3ccc(Cl)cc23)CC1	1 µM (active)	–
OC(CCCN1CCCCC1)(c1ccccc1)c1ccccc1	7.94 µM (active)	–
CCN(CC)CCOC(=O)C(c1ccccc1)C1CCCCC1 (stereo not drawn)	1.58 µM (active)	–
CCOC(=O)C1=C(C)NC(C)=C(C(=O)OCC)C1c1ccccc1/C=C/C(=O)OC(C)(C)C	–	inactive
COc1cccc(N(C)C(=S)Oc2ccc3c(c2)CCCC3)n1	28.2 µM (active)	–
CCCOC(C(=O)OC1CCN(C)CC1)(c1ccccc1)c1ccccc1	7.08 µM (active)	–
COc1ccc(CCN(C)CCCC(C#N)(c2cc(OC)c(OC)c(OC)c2)C(C)C)cc1OC (stereo not drawn)	14.1 µM (active)	–
NCc1ccccc1Sc1ccccc1CO	20 µM (active)	–
Cc1nc2n(c(=O)c1CCN1CCC(C(=O)c3ccc(F)cc3)CC1)CCS2	–	inactive
COc1ccccc1N1CCN(CC(O)COc2cccc3ccccc23)CC1 (stereo not drawn)	12.6 µM (active)	–
CC[n+]1c(-c2ccccc2)c2cc(N)ccc2c2ccc(N)cc21	14.1 µM (active)	–
Nc1c2c(nc3c1CCC3)CCCC2	–	inactive
CC(=O)SC[C@@H](Cc1ccccc1)C(=O)NCC(=O)OCc1ccccc1	28.2 µM (active)	–
C=C1c2cccc(O)c2C(O)=C2C(=O)[C@]3(O)C(O)=C(C(N)=O)C(=O)[C@@H](N(C)C)[C@@H]3[C@@H](O)[C@H]12	6.31 µM (active)	–
CSc1ccc(/C=C2/C(C)=C(CC(=O)O)c3cc(F)ccc32)cc1	–	inactive
CN1CCC(=C2c3ccccc3CCc3sccc32)CC1	8.91 µM (active)	–
C[C@@H]1CN(CCCn2c3ccccc3c3ccccc32)C[C@H](C)N1	3.16 µM (active)	–
COc1ccc2c(c1)c(CC(=O)OCC(=O)O)c(C)n2C(=O)c1ccc(Cl)cc1	–	inactive
CC(C)(C)c1ccc(C(=O)CCCN2CCC(OC(c3ccccc3)c3ccccc3)CC2)cc1	8.91 µM (active)	–
CCN(CC)CCOCCOC(=O)C1(c2ccccc2)CCCC1	10 µM (active)	–

SMILES	AC50	outcome
COc1cc(C(=O)OCCCN2CCCN(CCCOC(=O)c3cc(OC)c(OC)c(OC)c3)CC2)cc(OC)c1OC	12.6 µM (active)	–
CN1CCC(=C2c3ccccc3CC(=O)c3sccc32)CC1	28.2 µM (active)	–
CCCCNc1ccc(C(=O)OCCN(CC)CC)cc1	22.4 µM (active)	–
CN1CCC(OC(c2ccccc2)c2ccccc2)CC1	10 µM (active)	–
CC[C@]12CCCN3CCc4c(n(c5ccccc45)C(=O)C1)[C@@H]32	28.2 µM (active)	–
CN1C[C@H](C(=O)N[C@]2(C)O[C@@]3(O)[C@@H]4CCCN4C(=O)[C@H](Cc4ccccc4)N3C2=O)C[C@@H]2c3cccc4[nH]cc(c34)C[C@H]21	17.8 µM (active)	–
CN(CCCN1c2ccccc2CCc2ccccc21)CC(=O)c1ccc(Cl)cc1	25.1 µM (active)	–
CCCCCCCCNC(C)C(O)c1ccc(SC(C)C)cc1 (stereo not drawn)	11.2 µM (active)	–
CCCCCCCCCCOCC(O)CN (stereo not drawn)	1.78 µM (active)	–
CCCCCCCCCCCCCCCC[n+]1ccccc1	14.1 µM (active)	–
CC1=C(CC(=O)O)c2cc(F)ccc2/C1=C\c1ccc(S(C)=O)cc1 (stereo not drawn)	–	inactive
Cc1ccc2c(Br)cc(Br)c(O)c2n1	39.8 µM (active)	–
CCC(=O)O[C@]1(C(=O)CCl)[C@@H](C)C[C@H]2[C@@H]3CCC4=CC(=O)C=C[C@]4(C)[C@@]3(F)[C@@H](O)C[C@@]21C	31.6 µM (active)	–
NC(=NCCCCCCN=C(N)/N=C(\N)Nc1ccc(Cl)cc1)/N=C(\N)Nc1ccc(Cl)cc1	–	inactive
O=C(OCC(O)CO)c1ccccc1Nc1ccnc2cc(Cl)ccc12 (stereo not drawn)	20 µM (active)	–
Cc1oc(-c2ccccc2)nc1CCC(=O)c1ccc(CC2SC(=O)NC2=O)cc1 (stereo not drawn)	–	inactive
OC(C#CCN1CCCC1)(c1ccccc1)c1ccccc1	–	inactive
CC(NCCC(c1ccccc1)c1ccccc1)c1ccccc1 (stereo not drawn)	2.51 µM (active)	–
C=CCc1ccccc1OCC(O)CNC(C)C (stereo not drawn)	25.1 µM (active)	–

conditions: Ebola virus entry assay, reporter ratio channel; Channel type: primary

SMILES	AC50	outcome
O=C1NCCN1CCN1CCC(c2cn(-c3ccc(F)cc3)c3ccc(Cl)cc23)CC1	1 µM (active)	–
OC(CCCN1CCCCC1)(c1ccccc1)c1ccccc1	7.94 µM (active)	–
CCN(CC)CCOC(=O)C(c1ccccc1)C1CCCCC1 (stereo not drawn)	1.58 µM (active)	–
CCOC(=O)C1=C(C)NC(C)=C(C(=O)OCC)C1c1ccccc1/C=C/C(=O)OC(C)(C)C	–	inactive
COc1cccc(N(C)C(=S)Oc2ccc3c(c2)CCCC3)n1	28.2 µM (active)	–
CCCOC(C(=O)OC1CCN(C)CC1)(c1ccccc1)c1ccccc1	7.08 µM (active)	–
COc1ccc(CCN(C)CCCC(C#N)(c2cc(OC)c(OC)c(OC)c2)C(C)C)cc1OC (stereo not drawn)	14.1 µM (active)	–
NCc1ccccc1Sc1ccccc1CO	20 µM (active)	–
Cc1nc2n(c(=O)c1CCN1CCC(C(=O)c3ccc(F)cc3)CC1)CCS2	–	inactive
COc1ccccc1N1CCN(CC(O)COc2cccc3ccccc23)CC1 (stereo not drawn)	12.6 µM (active)	–
CC[n+]1c(-c2ccccc2)c2cc(N)ccc2c2ccc(N)cc21	14.1 µM (active)	–
Nc1c2c(nc3c1CCC3)CCCC2	31.6 µM (active)	–
CC(=O)SC[C@@H](Cc1ccccc1)C(=O)NCC(=O)OCc1ccccc1	28.2 µM (active)	–
C=C1c2cccc(O)c2C(O)=C2C(=O)[C@]3(O)C(O)=C(C(N)=O)C(=O)[C@@H](N(C)C)[C@@H]3[C@@H](O)[C@H]12	6.31 µM (active)	–
CSc1ccc(/C=C2/C(C)=C(CC(=O)O)c3cc(F)ccc32)cc1	–	inactive
CN1CCC(=C2c3ccccc3CCc3sccc32)CC1	8.91 µM (active)	–
C[C@@H]1CN(CCCn2c3ccccc3c3ccccc32)C[C@H](C)N1	3.16 µM (active)	–
COc1ccc2c(c1)c(CC(=O)OCC(=O)O)c(C)n2C(=O)c1ccc(Cl)cc1	–	inactive
CC(C)(C)c1ccc(C(=O)CCCN2CCC(OC(c3ccccc3)c3ccccc3)CC2)cc1	8.91 µM (active)	–
CCN(CC)CCOCCOC(=O)C1(c2ccccc2)CCCC1	10 µM (active)	–

SMILES	AC50	outcome
COc1cc(C(=O)OCCCN2CCCN(CCCOC(=O)c3cc(OC)c(OC)c(OC)c3)CC2)cc(OC)c1OC	12.6 µM (active)	–
CN1CCC(=C2c3ccccc3CC(=O)c3sccc32)CC1	28.2 µM (active)	–
CCCCNc1ccc(C(=O)OCCN(CC)CC)cc1	22.4 µM (active)	–
CN1CCC(OC(c2ccccc2)c2ccccc2)CC1	10 µM (active)	–
CC[C@]12CCCN3CCc4c(n(c5ccccc45)C(=O)C1)[C@@H]32	28.2 µM (active)	–
CN1C[C@H](C(=O)N[C@]2(C)O[C@@]3(O)[C@@H]4CCCN4C(=O)[C@H](Cc4ccccc4)N3C2=O)C[C@@H]2c3cccc4[nH]cc(c34)C[C@H]21	17.8 µM (active)	–
CN(CCCN1c2ccccc2CCc2ccccc21)CC(=O)c1ccc(Cl)cc1	25.1 µM (active)	–
CCCCCCCCNC(C)C(O)c1ccc(SC(C)C)cc1 (stereo not drawn)	11.2 µM (active)	–
CCCCCCCCCCOCC(O)CN (stereo not drawn)	1.78 µM (active)	–
CCCCCCCCCCCCCCCC[n+]1ccccc1	14.1 µM (active)	–
CC1=C(CC(=O)O)c2cc(F)ccc2/C1=C\c1ccc(S(C)=O)cc1 (stereo not drawn)	–	inactive
Cc1ccc2c(Br)cc(Br)c(O)c2n1	39.8 µM (active)	–
CCC(=O)O[C@]1(C(=O)CCl)[C@@H](C)C[C@H]2[C@@H]3CCC4=CC(=O)C=C[C@]4(C)[C@@]3(F)[C@@H](O)C[C@@]21C	31.6 µM (active)	–
NC(=NCCCCCCN=C(N)/N=C(\N)Nc1ccc(Cl)cc1)/N=C(\N)Nc1ccc(Cl)cc1	39.8 µM (active)	–
O=C(OCC(O)CO)c1ccccc1Nc1ccnc2cc(Cl)ccc12 (stereo not drawn)	20 µM (active)	–
Cc1oc(-c2ccccc2)nc1CCC(=O)c1ccc(CC2SC(=O)NC2=O)cc1 (stereo not drawn)	–	inactive
OC(C#CCN1CCCC1)(c1ccccc1)c1ccccc1	35.5 µM (active)	–
CC(NCCC(c1ccccc1)c1ccccc1)c1ccccc1 (stereo not drawn)	2.51 µM (active)	–
C=CCc1ccccc1OCC(O)CNC(C)C (stereo not drawn)	25.1 µM (active)	–
